# Data reported in PubChem BioAssay (EPA / NIEHS).
# Several values for one entry are separate records, joined by “and”; a condition that tells them apart may be missing. Equal values may be shown once. Results filed as inconclusive are left out. The source holds several records for some structures; these can differ, active in one and inactive in another. Activity calls are given as the source filed them. How the source made its calls: active means hit-call score of the fitted dose curve at least 0.9, where 1 is the maximum; inconclusive means response in the unintended direction; inactive means score below 0.9.
# Experiments:
# [1] = biological target: Androgen Receptor/SRC-1 Co-activator, AR (gene 367) (UniProt P10275); test: OT_AR_ARSRC1_0960: Odyssey Thera (OT) 16-hour HEK293T Protein-Complementation Assay for Androgen Receptor/SRC-1 Co-activator (AID 2283353);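 further: actives raise the signal above DMSO so potency reflects increased AR and SRC-1 complex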
# Method in brief: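 Split-Venus PCA, AR/SRC-1 fusions, stable HEK293T; 16 h compound exposure; imaged at 488 and 635 nm; N/C ratio (488 nm channel), min 400 cells/image; positive-direction fit, DMSO baseline.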
# [2] = biological target: Androgen Receptor/SRC-1 Co-activator, AR (gene 367) (UniProt P10275); test: OT_AR_ARSRC1_0480: Odyssey Thera (OT) 8-hour HEK293T Protein-Complementation Assay for Androgen Receptor/SRC-1 Co-activator (AID 2283354);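 further: hits raise the complementation signal above DMSO so AC50 marks enhancers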
# Method in brief: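 HEK293T cells stably expressing AR and SRC-1 fused to split Venus YFP fragments via (Gly4Ser)2 linkers were read 8 h after compound dosing. Complementation was imaged at 488 and 635nm, and nuclear/cytoplasmic fluorescence ratio (488nm) was taken over ≥400 cells; gain-of-signal versus DMSO.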
# [3] = biological target: Estrogen receptor beta (Homo sapiens) (UniProt Q92731); test: OT_ER_ERbERb_0480: Odyssey Thera (OT) 8-hour HEK293T Protein-Complementation Assay for Estrogen Receptor-beta/-beta Homodimer (AID 2283357);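 further: active means signal gain over DMSO baseline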
# Method in brief: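 Readout: increase in mean fluorescence intensity (nucleus for agonists; nucleus plus cytoplasm for antagonists) relative to DMSO, from a reporter-fragment complementation of human ER-beta LBD homodimer in HEK293T cells dosed 8 hours.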
# [4] = biological target: Estrogen receptor (Homo sapiens) + Estrogen receptor beta (Homo sapiens) (UniProt P03372+Q92731); test: OT_ER_ERaERb_1440: Odyssey Thera (OT) 24-hour HEK293T Protein-Complementation Assay for Estrogen Receptor-alpha/-beta Homodimer (AID 2283356);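 further: heteromer of ER alpha and ER beta binding domains; hits raise reporter fluorescence and both agonists and antagonists give an increase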
# Method in brief: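 HEK293T stably expressing a PCA of ER alpha LBD (aa 310-547) and ER beta LBD (aa 263-489). After 24 h compound exposure, mean fluorescence intensity in nucleus (agonists) or nucleus and cytoplasm (antagonists) measured by laser scanning cytometry versus vehicle.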
# [5] = biological target: Retinoic acid receptor alpha (Homo sapiens) (UniProt P10276); test: NVS_NR_hRAR_Antagonist: NovaScreen (NVS) Nuclear Receptor Binding Assay for human Retinoic Acid Alpha Receptor Antagonism (RAR) (AID 2283358)
# Method in brief: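 Cell-free TR-FRET binding assay on extracted receptor protein, run in antagonist mode; signal read 2 hours after chemical dosing. Loss of signal was fitted relative to DMSO baseline. Screened at 25 uM in duplicate, actives followed up in concentration series.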
# [6] = biological target: rat Androgen Receptor (AR), Ar (gene 24208) (UniProt P15207); test: NVS_NR_rAR: NovaScreen (NVS) Nuclear Receptor Binding Assay for rat Androgen Receptor (AR) (AID 2283366)
# Method in brief: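 Cell-free radioligand binding on extracts of prostate from testosterone-pretreated rats, read by filter-based scintillation counting 18 h after dosing. Loss of bound signal fitted positively versus DMSO; primary screen in duplicate at 25 uM, actives followed up in concentration series.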
# [7] = biological target: human Dopamine Transporter (DAT), SLC6A3 (gene 6531) (UniProt Q01959); test: NVS_TR_hDAT: NovaScreen (NVS) Transporter Assay for human Dopamine Transporter (DAT) (AID 2283374);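 further: activity means loss of bound radioligand signal relative to DMSO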
# Method in brief: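 Cell-free radioligand binding to extracted human DAT protein, read 1 h after dosing by filter-based scintillation counting. Loss of specific binding scored against DMSO baseline; primary screen in duplicate at 25 uM, actives then run in concentration series.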
# [8] = biological target: Peroxisome proliferator-activated receptor gamma (Homo sapiens) (UniProt P37231); test: NVS_NR_hPPARg: NovaScreen (NVS) Nuclear Receptor Binding Assay for human Peroxisome Proliferator-activated Receptor gamma (PPARg) (AID 2283370)
# Method in brief: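 Cell-free fluorescence polarization binding to human PPARg protein, read 2 h after dosing. Primary screen in duplicate at 25 uM, actives followed in concentration series; loss of signal relative to DMSO scored.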
# [9] = biological target: Nuclear receptor subfamily 1 group I member 2 (Homo sapiens) (UniProt O75469); test: NVS_NR_hPXR: NovaScreen (NVS) Nuclear Receptor Binding Assay for human Pregnane X Receptor (PXR) (AID 2283365);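 further: a drop in FRET signal versus DMSO baseline means the compound binds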
# Method in brief: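 Cell-free TR-FRET binding assay with extracted human PXR protein, read 2 h after dosing. Primary screen run in duplicate at 25 uM, actives followed in concentration series; loss of signal fitted against DMSO baseline.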
# [10] = biological target: guinea pig Sigma Receptor, Non-selective Binding, SIGMAR1 (gene 100135589) (UniProt Q60492); test: NVS_OR_gSIGMA_NonSelective: NovaScreen (NVS) Nuclear Receptor Binding Assay for guinea pig Sigma Receptor, Non-selective Binding (AID 2283367)
# Method in brief: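 Guinea pig brain membranes, cell-free radioligand binding; read 1 h after dosing by filter-based scintillation counting. Loss of signal vs DMSO baseline taken as displacement. Primary screen single concentration 25 uM in duplicate; actives retested in concentration series.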
# [11] = system: guinea pig Dopamine Transporter (DAT), gene 100714898; test: NVS_TR_gDAT: NovaScreen (NVS) Transporter Assay for guinea pig Dopamine Transporter (DAT) (AID 2283369);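 further: active compounds lower bound radioligand signal relative to DMSO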
# Method in brief: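 Guinea pig striatal membranes, cell-free radioligand binding with filter-based scintillation counting, read 2 h after dosing. Loss of signal versus DMSO baseline; single-concentration primary (25 uM) then concentration-response up to 50 uM.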
# [12] = system: rat Norepinephrine Transporter (NET), gene 83511; test: NVS_TR_rNET: NovaScreen (NVS) Transporter Assay for rat Norepinephrine Transporter (NET) (AID 2283373)
# Method in brief: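 Rat forebrain membranes; radioligand binding measured by filter-based scintillation counting 1 hour after dosing. Loss of specific binding versus DMSO baseline scored; primary screen in duplicate at 25 uM, actives followed up in concentration series.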
# [13] = biological target: rat Serotonin Transporter (SERT), Slc6a4 (gene 25553) (UniProt P31652); test: NVS_TR_rSERT: NovaScreen (NVS) Transporter Assay for rat Serotonin Transporter (SERT) (AID 2283375)
# Method in brief: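 Rat forebrain membranes; radioligand displacement at SERT read by filter-based scintillation counting, 1 h after dosing. Screened in duplicate at 25 uM, actives then run in concentration series; loss of signal versus DMSO baseline.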
# [14] = biological target: human Norepinephrine Transporter (NET), SLC6A2 (gene 6530) (UniProt P23975); test: NVS_TR_hNET: NovaScreen (NVS) Transporter Assay for human Norepinephrine Transporter (NET) (AID 2283377);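 further: cell-free membrane protein extracted from CHO cells expressing human NET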
# Method in brief: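 Radioligand binding to human NET in cell-free CHO-derived protein preparations, read by filter-based scintillation counting 1 hour after dosing. Loss of signal versus DMSO baseline indicated displacement; primary screening in duplicate at 25 uM, actives then titrated.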
# [15] = biological target: human Serotonin Transporter (SERT), SLC6A4 (gene 6532) (UniProt P31645); test: NVS_TR_hSERT: NovaScreen (NVS) Transporter Assay for human Serotonin Transporter (SERT) (AID 2283372)
# Method in brief: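 Radioligand binding to native SERT in human platelet membranes, read by filter-based scintillation counting 1 h after dosing. Primary screen in duplicate at 25 uM; actives followed up in concentration series; loss of signal versus DMSO baseline.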
# [16] = biological target: Retinoic acid receptor alpha (Homo sapiens) (UniProt P10276); test: NVS_NR_hRARa_Agonist: NovaScreen (NVS) Nuclear Receptor Binding Assay for human Retinoic Acid Alpha Receptor Agonism (RAR) (AID 2283361)
# Method in brief: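 Cell-free TR-FRET binding read-out with extracted human RARα protein, read 2 h after compound addition. Gain of signal scored against DMSO baseline. Primary screen at a single 25 uM in duplicate; actives then retested in concentration series.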
# [17] = biological target: human Thyroid Receptor Alpha (TRa), THRA (gene 7067) (UniProt P10827); test: NVS_NR_hTRa_Antagonist: NovaScreen (NVS) Nuclear Receptor Binding Assay for human Thyroid Receptor Alpha Antagonism (TRa) (AID 2283362);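 further: activity is loss of signal relative to DMSO baseline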
# Method in brief: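 Cell-free AlphaLISA chemiluminescent binding read 1 h after dosing, antagonist mode; signal loss versus DMSO baseline. Primary screen in duplicate at 25 uM, then concentration series for actives.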
# Retinoic acid receptor alpha (Homo sapiens), sequence (P10276 whole entry, looked up): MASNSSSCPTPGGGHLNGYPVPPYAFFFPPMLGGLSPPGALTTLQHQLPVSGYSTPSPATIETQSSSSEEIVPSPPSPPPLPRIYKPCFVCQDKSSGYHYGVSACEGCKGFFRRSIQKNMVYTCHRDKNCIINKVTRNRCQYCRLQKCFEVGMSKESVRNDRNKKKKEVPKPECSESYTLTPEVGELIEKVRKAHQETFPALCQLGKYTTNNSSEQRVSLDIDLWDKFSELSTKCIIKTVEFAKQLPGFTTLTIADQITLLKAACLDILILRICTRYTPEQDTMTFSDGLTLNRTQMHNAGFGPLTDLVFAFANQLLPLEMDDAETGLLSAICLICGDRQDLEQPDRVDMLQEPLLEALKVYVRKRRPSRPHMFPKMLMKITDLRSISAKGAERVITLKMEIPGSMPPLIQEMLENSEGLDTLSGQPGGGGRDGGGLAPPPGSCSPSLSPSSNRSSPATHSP
# Peroxisome proliferator-activated receptor gamma (Homo sapiens), sequence (P37231 whole entry, looked up): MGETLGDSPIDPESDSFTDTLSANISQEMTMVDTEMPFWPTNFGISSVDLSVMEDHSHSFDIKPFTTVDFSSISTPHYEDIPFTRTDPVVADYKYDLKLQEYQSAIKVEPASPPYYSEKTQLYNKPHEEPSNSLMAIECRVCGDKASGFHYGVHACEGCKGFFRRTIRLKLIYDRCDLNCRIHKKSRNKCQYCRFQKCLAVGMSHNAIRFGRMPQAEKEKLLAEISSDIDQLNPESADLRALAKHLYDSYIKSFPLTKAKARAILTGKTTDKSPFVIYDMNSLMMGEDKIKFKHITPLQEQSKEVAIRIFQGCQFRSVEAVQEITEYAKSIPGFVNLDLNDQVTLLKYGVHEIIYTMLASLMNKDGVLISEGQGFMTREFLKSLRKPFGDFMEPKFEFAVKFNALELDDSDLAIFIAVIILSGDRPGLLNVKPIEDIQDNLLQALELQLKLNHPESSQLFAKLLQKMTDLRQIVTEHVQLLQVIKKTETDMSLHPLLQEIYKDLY
# guinea pig Sigma Receptor, Non-selective Binding, SIGMAR1 (gene 100135589), sequence (Q60492 whole entry, looked up): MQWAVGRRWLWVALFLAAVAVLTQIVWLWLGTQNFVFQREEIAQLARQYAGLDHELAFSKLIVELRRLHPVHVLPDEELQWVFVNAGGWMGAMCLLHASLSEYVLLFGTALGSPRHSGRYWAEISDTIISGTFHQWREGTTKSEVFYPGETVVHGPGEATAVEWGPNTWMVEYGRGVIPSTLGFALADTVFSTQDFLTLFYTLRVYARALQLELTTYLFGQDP
# human Dopamine Transporter (DAT), SLC6A3 (gene 6531), sequence (Q01959 whole entry, looked up): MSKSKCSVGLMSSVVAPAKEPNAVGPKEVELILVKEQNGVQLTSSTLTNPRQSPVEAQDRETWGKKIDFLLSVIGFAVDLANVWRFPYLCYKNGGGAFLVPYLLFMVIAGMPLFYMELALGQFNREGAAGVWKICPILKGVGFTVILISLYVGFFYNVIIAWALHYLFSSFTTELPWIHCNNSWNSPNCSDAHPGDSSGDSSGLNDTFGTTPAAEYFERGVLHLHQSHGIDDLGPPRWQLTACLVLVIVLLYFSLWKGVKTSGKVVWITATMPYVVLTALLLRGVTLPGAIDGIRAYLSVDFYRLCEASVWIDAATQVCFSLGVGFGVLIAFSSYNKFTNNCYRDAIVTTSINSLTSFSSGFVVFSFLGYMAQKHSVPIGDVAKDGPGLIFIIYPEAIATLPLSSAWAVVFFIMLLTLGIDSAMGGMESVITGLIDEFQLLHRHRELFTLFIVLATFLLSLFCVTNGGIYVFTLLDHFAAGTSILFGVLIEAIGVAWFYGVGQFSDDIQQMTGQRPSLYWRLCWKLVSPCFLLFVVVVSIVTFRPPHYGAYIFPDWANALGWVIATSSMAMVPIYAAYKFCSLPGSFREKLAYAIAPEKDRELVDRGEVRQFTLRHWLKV
# rat Serotonin Transporter (SERT), Slc6a4 (gene 25553), sequence (P31652 whole entry, looked up): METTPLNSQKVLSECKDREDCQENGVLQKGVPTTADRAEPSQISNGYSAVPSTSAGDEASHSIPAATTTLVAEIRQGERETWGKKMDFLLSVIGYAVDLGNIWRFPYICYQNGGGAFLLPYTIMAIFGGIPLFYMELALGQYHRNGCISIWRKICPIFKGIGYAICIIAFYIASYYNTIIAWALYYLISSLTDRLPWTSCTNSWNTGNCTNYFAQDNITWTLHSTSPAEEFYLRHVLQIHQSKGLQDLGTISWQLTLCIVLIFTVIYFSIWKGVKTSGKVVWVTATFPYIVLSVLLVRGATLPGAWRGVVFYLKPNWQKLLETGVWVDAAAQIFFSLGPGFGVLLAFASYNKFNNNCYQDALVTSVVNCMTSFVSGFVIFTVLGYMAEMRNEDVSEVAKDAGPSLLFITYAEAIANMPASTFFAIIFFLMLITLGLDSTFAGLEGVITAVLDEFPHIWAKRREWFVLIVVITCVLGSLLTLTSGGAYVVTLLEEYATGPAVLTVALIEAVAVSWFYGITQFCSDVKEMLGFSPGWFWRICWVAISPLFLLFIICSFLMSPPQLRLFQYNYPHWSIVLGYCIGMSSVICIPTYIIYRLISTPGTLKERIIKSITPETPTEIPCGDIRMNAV
# human Thyroid Receptor Alpha (TRa), THRA (gene 7067), sequence (P10827 whole entry, looked up): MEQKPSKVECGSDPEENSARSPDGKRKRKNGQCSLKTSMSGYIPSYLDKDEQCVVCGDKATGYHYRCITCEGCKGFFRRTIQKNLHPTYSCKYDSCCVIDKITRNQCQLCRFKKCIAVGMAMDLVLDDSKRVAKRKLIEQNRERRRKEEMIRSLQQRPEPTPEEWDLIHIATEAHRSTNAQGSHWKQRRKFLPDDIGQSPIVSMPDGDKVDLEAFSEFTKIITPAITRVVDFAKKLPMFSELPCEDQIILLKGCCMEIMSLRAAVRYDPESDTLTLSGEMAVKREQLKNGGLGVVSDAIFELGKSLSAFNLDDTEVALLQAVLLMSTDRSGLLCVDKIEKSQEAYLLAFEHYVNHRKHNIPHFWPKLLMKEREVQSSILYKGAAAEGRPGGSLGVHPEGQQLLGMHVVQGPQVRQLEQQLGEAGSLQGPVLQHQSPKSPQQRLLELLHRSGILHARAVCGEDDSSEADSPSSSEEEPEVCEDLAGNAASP
# Androgen Receptor/SRC-1 Co-activator, AR (gene 367), sequence (P10275 whole entry, looked up, the tested form may be a part): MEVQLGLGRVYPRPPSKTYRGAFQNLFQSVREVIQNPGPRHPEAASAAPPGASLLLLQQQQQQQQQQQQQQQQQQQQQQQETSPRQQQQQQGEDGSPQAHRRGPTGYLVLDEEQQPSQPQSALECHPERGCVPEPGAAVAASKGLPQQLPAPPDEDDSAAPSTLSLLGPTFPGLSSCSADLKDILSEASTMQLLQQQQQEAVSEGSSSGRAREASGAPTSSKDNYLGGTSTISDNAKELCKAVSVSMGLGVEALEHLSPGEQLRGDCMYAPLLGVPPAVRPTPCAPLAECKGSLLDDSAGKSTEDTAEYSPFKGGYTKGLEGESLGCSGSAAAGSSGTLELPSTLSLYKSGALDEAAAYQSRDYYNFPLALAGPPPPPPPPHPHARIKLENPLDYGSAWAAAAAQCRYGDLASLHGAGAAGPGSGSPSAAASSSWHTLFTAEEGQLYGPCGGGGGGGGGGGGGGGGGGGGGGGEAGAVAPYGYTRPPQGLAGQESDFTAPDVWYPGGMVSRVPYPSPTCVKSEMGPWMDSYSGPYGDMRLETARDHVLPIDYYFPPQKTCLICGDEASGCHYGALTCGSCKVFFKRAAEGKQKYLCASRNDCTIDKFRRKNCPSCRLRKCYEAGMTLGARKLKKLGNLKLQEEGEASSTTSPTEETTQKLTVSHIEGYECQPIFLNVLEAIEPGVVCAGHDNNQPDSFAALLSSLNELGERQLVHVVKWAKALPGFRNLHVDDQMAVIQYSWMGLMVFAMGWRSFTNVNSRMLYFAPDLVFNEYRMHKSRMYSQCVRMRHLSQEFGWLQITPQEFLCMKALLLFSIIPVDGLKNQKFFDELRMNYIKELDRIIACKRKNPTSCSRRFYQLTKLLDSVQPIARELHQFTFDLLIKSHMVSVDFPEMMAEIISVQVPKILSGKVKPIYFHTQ
# rat Androgen Receptor (AR), Ar (gene 24208), sequence (P15207 whole entry, looked up): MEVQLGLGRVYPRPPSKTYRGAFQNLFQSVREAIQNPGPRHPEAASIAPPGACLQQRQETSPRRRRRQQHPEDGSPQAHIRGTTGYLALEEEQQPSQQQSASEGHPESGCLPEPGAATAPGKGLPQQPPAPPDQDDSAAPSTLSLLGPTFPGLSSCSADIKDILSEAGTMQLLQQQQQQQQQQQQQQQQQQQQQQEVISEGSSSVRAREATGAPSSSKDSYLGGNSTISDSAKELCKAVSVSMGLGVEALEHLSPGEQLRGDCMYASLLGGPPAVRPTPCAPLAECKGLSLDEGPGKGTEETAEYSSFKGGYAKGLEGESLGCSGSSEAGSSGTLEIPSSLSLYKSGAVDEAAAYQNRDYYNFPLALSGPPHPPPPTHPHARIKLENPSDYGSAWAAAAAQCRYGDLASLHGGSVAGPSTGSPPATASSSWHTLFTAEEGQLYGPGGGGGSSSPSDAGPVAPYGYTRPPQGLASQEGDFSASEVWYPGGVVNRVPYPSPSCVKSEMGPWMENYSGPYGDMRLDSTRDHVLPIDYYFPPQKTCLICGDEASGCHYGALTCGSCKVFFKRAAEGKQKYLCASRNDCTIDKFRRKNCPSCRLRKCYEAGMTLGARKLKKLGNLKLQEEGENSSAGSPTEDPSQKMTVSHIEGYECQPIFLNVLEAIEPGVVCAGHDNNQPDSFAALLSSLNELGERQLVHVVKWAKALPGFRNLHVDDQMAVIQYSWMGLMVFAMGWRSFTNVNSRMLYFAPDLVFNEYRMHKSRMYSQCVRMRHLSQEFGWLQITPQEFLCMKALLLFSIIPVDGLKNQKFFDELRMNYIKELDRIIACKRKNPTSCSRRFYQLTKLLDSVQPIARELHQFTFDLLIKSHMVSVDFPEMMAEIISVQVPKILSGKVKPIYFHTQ
compound,measurement,setting,value
NCCOCCOCCN,outcome,[1],inactive
same,outcome,[2],inactive
same,outcome,[3],inactive
O=[Si]=O,outcome,[4],inactive
same,outcome,[3],inactive
O=C1OC(c2ccc(O)cc2)(c2ccc(O)cc2)c2ccccc21,AC50,[1],35.3 µM (active)
same,AC50,[2],60.1 µM (active)
same,AC50,[3],12 µM (active)
same,outcome,[5],inactive
same,AC50,[6],6.69 µM (active)
same,AC50,[7],6.6 µM (active)
Oc1ccc(O)cc1,outcome,[4],inactive
same,outcome,[3],inactive
same,outcome,[8],inactive
O=C(Oc1ccccc1)c1cccc(C(=O)Oc2ccccc2)c1,outcome,[1],inactive
same,outcome,[2],inactive
same,outcome,[3],inactive
NC1CCCCC1,outcome,[4],inactive
same,outcome,[3],inactive
same,outcome,[8],inactive
CSc1ccc(Oc2ccc(S(N)(=O)=O)cc2CN(C)C)cc1C,AC50,[1],80.7 µM (active)
same,AC50,[2],77 µM (active)
same,outcome,[4],inactive
same,outcome,[9],inactive
same,AC50,[10],12.8 µM (active)
same,AC50,[11],7.61 µM (active)
same,AC50,[12],25 µM (active)
same,AC50,[7],4.52 µM (active)
same,AC50,[13],0.00229 µM (active)
same,AC50,[14],4.12 µM (active)
CCCCCCC(C=O)=Cc1ccccc1,outcome,[3],inactive
C/C=C/C=C/C(=O)O,outcome,[3],inactive
same,outcome,[8],inactive
same,outcome,[15],inactive
CCCCC(CC)COC(=O)CCCCCCCC(=O)OCC(CC)CCCC (stereo not given),outcome,[3],inactive
Cc1cn([C@H]2C=C[C@@H](CO)O2)c(=O)[nH]c1=O,outcome,[3],inactive
CC(C)(C)c1ccccc1,outcome,[3],inactive
same,outcome,[9],inactive
CCc1cc(C2=C(C(=O)O)N(c3ccccc3C(F)(F)F)S(=O)(=O)c3ccccc32)cc2c1OCO2,outcome,[14],inactive
CN(C)CCCN1c2ccccc2Sc2ccc(Cl)cc21,AC50,[10],2.11 µM (active)
same,AC50,[11],8.84 µM (active)
same,AC50,[12],0.0781 µM (active)
same,AC50,[7],4.24 µM (active)
same,AC50,[13],2.55 µM (active)
CCN(CC)CCOc1ccc(C(=C(Cl)c2ccccc2)c2ccccc2)cc1,AC50,[3],21.5 nM (active) and 118 nM (active) and 9.83 nM (active)
same,AC50,[5],16.1 µM (active) and 11 µM (active) and 12.5 µM (active)
same,AC50,[16],25.9 µM (active) and 21 µM (active)
same,outcome,[16],inactive
same,AC50,[17],14.9 µM (active) and 12.2 µM (active) and 16.3 µM (active)
same,AC50,[9],3.15 µM (active) and 3.46 µM (active) and 3.72 µM (active)
same,AC50,[6],2.68 µM (active) [middle of 4 runs]
same,AC50,[10],2.13 µM (active)
same,AC50,[11],3.83 µM (active)
same,AC50,[12],10.2 µM (active)
same,AC50,[13],7.45 µM (active)
O=C1c2c(O)cccc2Cc2cccc(O)c21,outcome,[9],inactive
Oc1ccccc1O,outcome,[3],inactive
same,AC50,[8],0.00229 µM (active)
CC(N)=O,outcome,[3],inactive
same,AC50,[8],4.98 µM (active)
